According to PubChem BioAssay (Tox21):
Records with an inconclusive call do not appear. A number with no mark means an inactive call. Calls follow the shape of the dose curve; as a rule, active = well fitted activation curve with a large enough effect in the repeat runs; inconclusive = weak or mixed curves; inactive = flat fitted curve, though single readings scatter.

Assay: A CellTox Green Cytotoxicity Assay to monitor cytotoxicity in HEK293 cells - 16 hour (AID 1224888); also: nearly all actives have a fitted effect of over 35% in size
Details: CellTox Green fluorescence, active compounds read high; series mostly up to 76.8 µM; activity change: at the top concentration
From the text: National Center for Advancing Translational Sciences [NCATS]
NIH Chemical Genomics Center [NCGC]
U.S. Environmental Protection Agency [EPA]
National Institutes of Environmental Health Sciences [NIEHS]
National Toxicology Program [NTP]
Cell-based models are critical for drug discovery. Determining the natural cytotoxic effects resulting from test compounds is an essential research activity. A CellTox Green Cytotoxicity Assay to monitor cytotoxicity in real time of continues cell culture during 40 hours of the compound treatment was used to screen Tox21 10K library compounds in Hek293 cells. CellTox Green Cytotoxicity Assay is a nonlytic, homogeneous, biofluorescent method to measure cytotoxicity in cell culture after experimental manipulation. The assay system uses a proprietary asymmetric cyanine dye that is excluded from viable cells but preferentially stains the dead cell's DNA. […] Viable cells produce no appreciable increases in fluorescence. Therefore, the fluorescence signal produced by the binding interaction with dead cell DNA is proportional to cytotoxicity.
The mixture of Hek293 cell suspension and reagents were dispensed at 600cells/6 ul/well in 1536-well tissue culture treated black solid bottom plates using a Multidrop dispenser. After the assay plates were incubated at a 37 C/5% CO2 incubator for 5 hours, 23 nL of compounds dissolved in DMSO, positive and negative controls was transferred to the assay plate by a pintool work station. The plates were incubated at 37 C for 40 hours. The fluorescence intensity were measured at 0h, 8h, 16h, 24h, 32h and 40h time points using ViewLux plate reader during compound treatment.
% is scaled to controls: 0 for no effect and ±100 for the full control effect.

SMILES	activity change
CCCCNc1ccc(C(=O)OCCN(C)C)cc1	-15.8% [at 35.3 µM]
CC(N)C(=O)OC(C)(C)Cc1ccc(Cl)cc1 (stereo not given)	-13.4% [at 35.3 µM]
CCCCCCCC/C=C\CCCCCCCC(=O)OCCCC	-29.4% [at 15.8 µM]
CC(=O)CCCCn1c(=O)c2c(ncn2C)n(C)c1=O	-0.661% [at 35.3 µM]
O=Cc1ccc(Cl)c(Cl)c1	-1.49%
C[C@H](CCC(=O)O)[C@H]1CC[C@H]2[C@@H]3C(=O)C[C@@H]4CC(=O)CC[C@]4(C)[C@H]3CC(=O)[C@]12C	-8.56% [at 35.3 µM]
Nc1cccc(O)c1	-9.91%
CC(C)(C)c1n[nH]c(=S)n(N)c1=O	5.04%
CC(C)=CCOC(=O)c1ccccc1	-4.7%
CCCCCCOc1ccccc1C(N)=O	13.4% [at 35.3 µM]
Cc1cccc(C)c1OCC(C)N (stereo not given)	3.5% [at 35.3 µM]
NCCN1CCOCC1	-1.03%
CC(C)(C)c1cc(CCC(=O)NN)cc(C(C)(C)C)c1O	4.86%
C[Si](C)=O	1.45% [at 6.97 µM]
CC(C)c1ccc2cc(C(C)C)ccc2c1	9.03%
O=C(O)c1cc(Cl)cc([N+](=O)[O-])c1Cl	-0.875%
O=C(NCCN1CCOCC1)c1ccc(Cl)cc1	-12.4% [at 35.3 µM]
NCCS	8.36% [at 35.3 µM]
CCCOC(OCCC)OCCC	-7.32%
Cc1ccsc1/C=C/C1=NCCCN1C	0.459% [at 35.3 µM]

SMILES	activity change
Cc1[nH]cnc1-c1ccc(Cl)cc1	-4.39% [at 35.3 µM]
CCOC(=O)[C@H](CCc1ccccc1)N[C@@H](C)C(=O)N1C(=O)N(C)C[C@H]1C(=O)O	-0.189% [at 35.3 µM]
COc1ccc2nc(SCc3ncc(C)c(OC)c3C)[nH]c2c1	0.527% [at 35.3 µM]
C=COCCOCCOCCOC=C	0.0307%
O=C(O)c1cc(Br)c(O)c(Br)c1	-11.9%
CCC(C)(CCC(C)C)C(=O)O (stereo not given)	-10.7%
Nc1ccc2cc(S(=O)(=O)O)cc(O)c2c1	-9.19%
NNc1nnc(NN)c2ccccc12	0.774% [at 35.3 µM]
Nc1ccc(S(=O)(=O)Nc2ccc(Cl)nn2)cc1	6.71% [at 35.3 µM]
CCCCCCN	-0.059%
O=C(OCC(O)CO)c1ccccc1Nc1ccnc2c(C(F)(F)F)cccc12 (stereo not given)	-9.84% [at 35.3 µM]
Cc1ccc2c(c1)OCC(=O)CO2	-5.78%
CCN1CCc2nc(N)oc2CC1	-12% [at 35.3 µM]
COC(=O)CCc1ccc(OCC(O)CNC(C)C)cc1 (stereo not given)	-18.2% [at 35.3 µM]
O=C1c2ccccc2C(=O)C1c1ccccc1	-6.83% [at 35.3 µM]
CC(C)NCC(O)COc1cccc2[nH]ccc12 (stereo not given)	-0.788% [at 35.3 µM]
COc1cc2c(cc1OC)C(=O)CC2	10.5% [at 35.3 µM]
Cc1cccc(OCC(O)CNC(C)(C)C)c1C (stereo not given)	-3.18% [at 35.3 µM]
O=P(O)(O)OP(=O)(O)O	-11%
CCOCCOC(=O)/C=C/c1ccc(OC)cc1	-16.5% [at 35.3 µM]
